Shown are actives, neighbours in structure and some others; about 14% of the full set was active somewhere.
Sm TGR inh – blocks Schistosoma mansoni thioredoxin glutathione reductase; purified TGR, DTNB reduction, TNB absorbance 405 nm; Potency, µM (titrated, usually from 114 µM), inactives show top-dose activity change, negative = inhibition, most hits filed as inhibitors; 3% of 360,000 active; note: potency is the fitted concentration of half-maximal effect; nearly all actives have a fitted effect of over 60% in size
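TGR 20 nM + NADPH 100 uM (dispensed conc.), cpd preinc 15 min RT; start with NADPH (500 uM addition) then DTNB (15 mM addition). Kinetic TNB absorbance, 405 nm filter. Four-parameter Hill fit across titration.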
Pf growth 48h – inhibits P. falciparum growth in the first generation, 48 h. AID 504832. P. falciparum luciferase growth in erythrocytes, 48 h. Potency, µM (titrated, usually from 28.7 µM), for inactives: at the top dose activity change, negative = inhibition, most hits filed as inhibitors. 5.9% of 310,000 active; note: potency is the fitted concentration of half-maximal effect
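Luminescence readout; reporter = integrated firefly luciferase in P. falciparum. RBC culture at 2% hematocrit, 0.1% parasitemia final, 37 C/5% CO2; decreased signal taken as growth inhibition.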
HCMV inh – human cytomegalovirus inhibition | HFF cells, HCMV-luciferase reporter, 72 h; stronger effect = lower value | activity change, negative = inhibition, % at 57.5 µM | 4.5% of 410,000 active | AID 1259415; in the data active = activity change below about -60%; inconclusive = no clear call, values can overlap the other calls; inactive = above about -39%
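Two-dose cell screen: HFF monolayers treated with compounds and infected with luciferase-expressing HCMV at 1 PFU/cell, 72 h at 37C, then lysed for luciferase measurement.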
Giardia FBPA inh – blocks Giardia fructose-bisphosphate aldolase activity; A8B2U2; purified Giardia FBPA; Potency, µM (highest dose often 59.6 µM), for the others: top-dose activity, negative = inhibition, usual class: inhibitors; 0.71% of 290,000 active; note: potency is the fitted concentration of half-maximal effect; nearly all actives have a fitted effect of over 55% in size
Target sequence (A8B2U2 whole entry, looked up): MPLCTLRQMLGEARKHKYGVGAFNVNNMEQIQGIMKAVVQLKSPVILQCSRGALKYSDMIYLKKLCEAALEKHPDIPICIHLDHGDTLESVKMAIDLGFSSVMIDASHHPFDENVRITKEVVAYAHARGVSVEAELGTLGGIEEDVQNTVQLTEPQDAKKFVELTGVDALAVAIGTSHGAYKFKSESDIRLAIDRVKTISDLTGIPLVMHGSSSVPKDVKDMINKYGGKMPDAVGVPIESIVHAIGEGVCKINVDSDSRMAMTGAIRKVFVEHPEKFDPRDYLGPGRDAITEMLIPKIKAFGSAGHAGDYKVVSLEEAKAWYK
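40 nM FBPA preincubated 10 min at RT with compound (up to 57.5 uM final), then substrate plus GAPDH/TPI/NAD/arsenate coupling and diaphorase/resazurin added. Fluorescence read after 20 min at RT, 525/598 nm.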
Pf growth 96h – P. falciparum growth inhibition at 96 hours. Potency, µM (series often up to 28.7 µM), for the others: top-dose activity change, negative = inhibition, hits mostly inhibitors. AID 504834. P. falciparum luciferase reporter growth, 96 h. 6.9% of 320,000 active; note: potency is the fitted concentration of half-maximal effect
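Delayed-death screen, second-generation endpoint: infected erythrocytes, 2% hematocrit, 0.05% parasitemia final; 96 hours at 37 C, 5% CO2; luciferase detection reagent; luminescence decrease equals reduced growth.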
* marks the source's active call; other numbers are inactive results; [ ] = another dose, or the depositor's remark. Unless noted, calls come from the whole dose curve; as a rule, active = well fitted curve in the direction sought with a large enough effect; inconclusive = small, poorly fitted or top-dose-only effect, or another doubt; inactive = no such curve, though single readings can be large; an effect the other way counts as inactive or inconclusive. % is set by controls: 0 for no effect and ±100 for the full control effect.

How did CC(=O)N1CCN(c2nc(-c3ccco3)c3c(c2C#N)CC(C)(C)SC3)CC1 do in these assays?
Sm TGR inh: 11µM*; Pf growth 48h: inconclusive; HCMV inh: -1; Giardia FBPA inh: -11%; Pf growth 96h: inconclusive

What do the screens show for `CC1CCCC(NC(=O)CSc2ccc(F)cc2)C1C` (stereo not drawn)?
Sm TGR inh: 2%; Pf growth 48h: 12%; HCMV inh: 12; Giardia FBPA inh: 3%; Pf growth 96h: 7%

Results for C=CCSc1nnc(Cc2c(C)[nH]c3ccccc23)o1 ?
Sm TGR inh: -34%; Pf growth 48h: 4%; HCMV inh: 10; Giardia FBPA inh: 1%; Pf growth 96h: 8.3µM*

Results for Cc1cc(N2CCN(C(=O)c3ccco3)CC2)n2nc(-c3cccc(F)c3)cc2n1 ?
Sm TGR inh: inconclusive; Pf growth 48h: inconclusive; HCMV inh: -63*; Giardia FBPA inh: 5%; Pf growth 96h: inconclusive

Results for CCn1c(SCc2ccccc2)nnc1-c1ccc(S(=O)(=O)N2CCCCC2)cc1 ?
Sm TGR inh: 1%; Pf growth 48h: 10µM*; HCMV inh: -25; Giardia FBPA inh: 1%; Pf growth 96h: 0%

What do the screens show for `Cc1cc(NC(=O)CN2C(=O)N(C)C3(CCCCC3)C2=O)ccc1Br`?
Sm TGR inh: 4%; Pf growth 48h: inconclusive; HCMV inh: 6; Pf growth 96h: -26%

How did CCOC(=O)C1=C(C)N=C2SC(C)C(=O)N2C1c1ccc(OCC)c(OCC)c1 (stereo not drawn) do in these assays?
Sm TGR inh: 5%; Pf growth 48h: 12µM*; HCMV inh: -3; Giardia FBPA inh: -6%; Pf growth 96h: 39%

Results for CCC(Sc1nc2n[nH]c(C)c2c(=N)n1-c1ccc(C)c(Cl)c1)C(=O)N1CCOCC1 (stereo not drawn) ?
Sm TGR inh: -1%; Pf growth 48h: 13µM*; Giardia FBPA inh: 10%; Pf growth 96h: 23%

Results for FC(F)(F)c1cccc(N2CCN(C(=S)NCC3CCCO3)CC2)c1 (stereo not drawn) ?
Sm TGR inh: -2%; Pf growth 48h: inconclusive; HCMV inh: -65*; Giardia FBPA inh: -2%; Pf growth 96h: 41%

How did Oc1ccc2c3c1O[C@H]1c4[nH]c5ccccc5c4C[C@@]4(O)[C@@H](C2)N(CC2CC2)CC[C@]314 do in these assays?
Sm TGR inh: 45µM*; Pf growth 48h: inconclusive; HCMV inh: 16; Pf growth 96h: inconclusive

Results for CC(C)NC(=O)c1ccc(CN2CCc3ccccc3C2)cc1 ?
Sm TGR inh: 9%; Pf growth 48h: 103%; HCMV inh: -4; Giardia FBPA inh: 3%; Pf growth 96h: inconclusive

How did CCCCCCN(C(=O)CCCCCN1C(=O)NC(c2ccc(-c3ccccc3)cc2)C(C(=O)OCc2ccccc2)=C1C)C(C(=O)NCCCC)c1ccc(-c2ccccc2)cc1 (stereo not drawn) do in these assays?
Sm TGR inh: 10%; Pf growth 48h: 0.83µM*; HCMV inh: 7; Giardia FBPA inh: 4%; Pf growth 96h: 0.26µM*

Results for CCOc1ccc(N2C(=O)CC(Sc3ccccc3C(=O)O)C2=O)c([N+](=O)[O-])c1 (stereo not drawn) ?
Sm TGR inh: 18µM*; Pf growth 48h: -1%[5.75 µM]; HCMV inh: -27; Giardia FBPA inh: 12%; Pf growth 96h: 2%

Results for CC(=O)c1ccc(NC(=O)Nc2ccc3snnc3c2)cc1 ?
Sm TGR inh: 2%; HCMV inh: 53

What do the screens show for `CCC(=Cc1ccc(CC)cn1)CC`?
Sm TGR inh: -6%; Pf growth 48h: inconclusive; HCMV inh: 1; Giardia FBPA inh: 1%; Pf growth 96h: inconclusive

How did COc1ccc(C2C(C(=O)OC(C)C)=C(C)N=c3s/c(=C\c4cccs4)c(=O)n32)cc1 (stereo not drawn) do in these assays?
Sm TGR inh: -7%; Pf growth 48h: inconclusive; HCMV inh: -10; Giardia FBPA inh: 0%; Pf growth 96h: inconclusive

What do the screens show for `Cc1ccccc1-n1nc(C)c2cc(C(=O)N3CCOCC3)sc21`?
Sm TGR inh: 0%; Pf growth 48h: -17%; HCMV inh: 17; Giardia FBPA inh: 9%; Pf growth 96h: 3.3µM*

How did O=C1CSC(c2ccc(F)cc2)N1c1nc2ccccc2s1 (stereo not drawn) do in these assays?
Sm TGR inh: -6%; Pf growth 48h: -5%; HCMV inh: 32; Giardia FBPA inh: 1%; Pf growth 96h: 10µM*

What do the screens show for `Cc1ccccc1CN1C(=O)CN(S(C)(=O)=O)CC1(C)C(=O)Nc1ccc2c(c1)OCCO2` (stereo not drawn)?
HCMV inh: -11

What do the screens show for `COc1ccc(Cn2c(-c3ccco3)nc3oc4cc(OC)ccc4c(=O)c3c2=O)cc1`?
Sm TGR inh: inconclusive; Pf growth 48h: inconclusive; HCMV inh: -2; Giardia FBPA inh: -2%; Pf growth 96h: inconclusive

What do the screens show for `COC(=O)Cn1cc(C(=O)C(C)(C)C)c2ccccc21`?
Sm TGR inh: 4%; Pf growth 48h: 18%; HCMV inh: 16; Giardia FBPA inh: -1%; Pf growth 96h: 2%

How did CCCCn1c(O)c(/C=N/N2CCCCC2c2cccnc2)c(=O)[nH]c1=S (stereo not drawn) do in these assays?
Sm TGR inh: -1%; Pf growth 48h: 20%; HCMV inh: -7; Giardia FBPA inh: -4%; Pf growth 96h: inconclusive

Results for CCC(=O)Nc1ccc2nc(SCCOc3cccc(C)c3)sc2c1 ?
Sm TGR inh: 7%; HCMV inh: -64*

Results for Cc1ccc(S(=O)(=O)c2cn(Cc3ccccc3Cl)c3ccc(F)cc3c2=O)cc1 ?
Sm TGR inh: 0%; HCMV inh: 1

Results for CN(Cc1ccccc1)CC(O)COc1ccc(CNCCc2cccnc2)cc1 (stereo not drawn) ?
Sm TGR inh: inconclusive; Pf growth 48h: 5.2µM*; HCMV inh: inconclusive; Giardia FBPA inh: 0%; Pf growth 96h: 1%

What do the screens show for `CCOC(=S)SCC(=O)Nc1nc(-c2ccc(Br)cc2)cs1`?
Sm TGR inh: 8%; Pf growth 48h: -95%; HCMV inh: -100*; Giardia FBPA inh: 0%; Pf growth 96h: 3.3µM*

Results for CCCc1nc2ccc(C(=O)OC)cn2c1Cc1ccc(C)cc1 ?
HCMV inh: 37

Results for Cc1cc(C(=O)NNS(=O)(=O)c2ccc(C(C)(C)C)cc2)nn1C(C)(C)C ?
Sm TGR inh: -1%; Pf growth 48h: 10µM*; HCMV inh: 29; Giardia FBPA inh: 5%; Pf growth 96h: -92%

How did O=C(COc1ccc([N+](=O)[O-])cc1Cl)N1CCOCC1 do in these assays?
Sm TGR inh: 8%; Pf growth 48h: 21%; HCMV inh: inconclusive; Giardia FBPA inh: -2%; Pf growth 96h: 20%

How did O=C1N(Cc2cccnc2)C[C@@H]2C[C@@H](c3cccc(Oc4ccccc4)c3)N3CCC[C@@]123 do in these assays?
Sm TGR inh: -32%; Pf growth 48h: inconclusive; HCMV inh: -67*; Giardia FBPA inh: 4%; Pf growth 96h: inconclusive

How did Cc1noc(C)c1-c1ccc2ncnc(NCc3ccc(C(F)(F)F)cc3)c2c1 do in these assays?
Giardia FBPA inh: -3%

How did CC1(C)O[C@@H]2[C@@H](O1)C(c1ccccc1)(c1ccccc1)OP(=O)(O)OC2(c1ccccc1)c1ccccc1 do in these assays?
Giardia FBPA inh: 6%

How did O=C(CN(c1ccccc1)S(=O)(=O)c1ccccc1)N/N=C/c1ccco1 do in these assays?
Sm TGR inh: -26%; Pf growth 48h: 7%; HCMV inh: -4; Giardia FBPA inh: 3%; Pf growth 96h: 3.7µM*
